Cycloheximide cs: counter-screen hit for Shiga toxin inhibitors, cycloheximide | cell reporter, cycloheximide protein synthesis inhibition counterscreen | max response, % | 300,000 compounds, 12% hits; in the data active = max response mostly above about 13%, no sharp cut-off; inactive = mostly below about 14%; also: read at 38.3 µM for the half of the compounds with a filed dose; 0% is about no effect
MARV entry inh: blocks Marburg virus binding to or entry into cells. Marburg virus pseudotyped entry inhibition, cell reporter. Potency, µM (highest dose often 37.8 µM), for inactives: at the highest dose activity change, negative = inhibition, hits mostly inhibitors. 300,000 compounds, 1.8% hits. AID 540276; calls by dose curve; tested in HEK293 cells; also: potency is read from the fitted curve at half-maximal effect; % is scaled to controls: 0 for no effect and ±100 for the full control effect
Lassa entry inh: blocks Lassa virus binding to or entry into cells; Lassa virus pseudotype entry inhibition, cell reporter; Potency, µM (highest dose often 37.9 µM), without a hit: at the highest dose activity change, negative = inhibition, actives largely listed as inhibitors; 300,000 compounds, 1.2% hits; AID 540256; calls by dose curve; tested in HEK293 cells; also: potency is read from the fitted curve at half-maximal effect; % is scaled to controls: 0 for no effect and ±100 for the full control effect; nearly all actives have a fitted effect of over 50% in size
Shiga toxin inh: Shiga toxin inhibition; Vero cells, Shiga toxin protein synthesis inhibition reporter; inhibition, % at 38.7 µM; 290,000 compounds, 9.2% hits; AID 2315; in the data active = inhibition mostly above about 28%, no sharp cut-off; inactive = mostly below about 43%; also: 0% is about no effect
* marks the source's active call; other numbers are inactive results; ? = inconclusive; / = not tested or not shown; [ ] = another dose, or the depositor's remark. In the library only some 12% were active in any assay of this set; here they are far more common.

SMILES	Cycloheximide cs	MARV entry inh	Lassa entry inh	Shiga toxin inh
CC(=O)Nc1nc(C2COc3ccccc3O2)cs1 (configuration not stated)	32*	?	?	50*
O=C(CCNC(=O)c1ccc(Cl)cc1)Nc1ccc(F)cc1F	-1	5%	?	4
O=C(OCc1nnc(-c2ccccc2)o1)c1ccc2ccccc2n1	12*	-14%	15%	26*
O=C(COC(=O)CNC(=O)C1CCCCC1)Nc1ccc(Br)cc1Br	/	1%	0%	/
CCCN1CCC[C@@H]2Cc3n[nH]cc3C[C@H]21	/	2%	/	/
CC1CCCC(C)N1CCCNC(=O)Cn1c(=O)c2cccn2c2cccnc21 (configuration not stated)	-6	9%[46.1 µM]	8%[46.1 µM]	-3
CC(C)(C)c1cc(/C=C(\C#N)C(N)=S)cc(C(C)(C)C)c1O	/	9.2µM*	2.3µM*	/
Ic1ccccc1CN[C@@H]1C2CCN(CC2)[C@H]1C(c1ccccc1)c1ccccc1	/	4.6µM*	/	/
NC(=S)Cc1nc(-c2ccccc2)cs1	6	?	-2%	-6
CC(=O)c1cccc(NC(=O)c2onc(C)c2Cl)c1	17*	/	/	24
CCOC(=O)c1sc2nc3c(cc2c1N)COC(C)(CC)C3 (configuration not stated)	41*	?	?	33
COc1ccc(/C=N/NC(=O)c2cc(C)on2)c2ccccc12	-1	8%[46.1 µM]	1%	-17
CN(C(=O)c1ccno1)c1nnc(-c2ccccn2)s1	3	14%	8%	22
COc1ccc(CN2CCNC(=O)C2CC(=O)NCC2CCOCC2)c(F)c1 (configuration not stated)	1	13%	2%	-5
COc1ccc(N2CCN(C(=O)COc3ncnc4ccccc34)CC2)cc1	4	?	-3%[46.1 µM]	-8
O=C(Nc1ccc2oc(-c3ccccc3)nc2c1)c1cc(-n2cnnc2)ccc1Cl	28*	-14%	?	84*
COC(=O)c1ccc(NC(=O)Nc2ccc(F)cc2F)cc1	37*	?	16%[46.1 µM]	143*
Fc1cccc(Cl)c1Cn1ncc2ccccc21	28*	/	/	31*
CC(C)(C)c1ccc(O[C@@H]2[C@H](O)CO[C@@H]2C=CC#Cc2ccccc2)cc1	/	-9%[14.2 µM]	/	/
O=C(Nc1nccs1)c1ccc(CSc2ccccc2)o1	58*	/	/	107*
Fc1ccc(COc2ccccc2C(=S)N2CCCC2)cc1	2	2%	-1%	34
Cc1nc2cc(-c3cccc(F)c3)nn2c(C)c1CCC(=O)N1CCN(c2ccccn2)CC1	5	/	/	14
CCn1c(C)nc2cc(OC)ccc21	1	17%[46.1 µM]	1%	-9
O=C(CSc1nnc(-c2ccccc2)o1)NC1CCS(=O)(=O)C1 (configuration not stated)	0	5%	?	-7
CC(C)CN(C(=O)COC(=O)Cc1cccc2ccccc12)c1c(N)n(Cc2ccccc2)c(=O)[nH]c1=O	/	-14%	-16%	/
SMILES	Cycloheximide cs	MARV entry inh	Lassa entry inh	Shiga toxin inh
Cc1cc(SCC(=O)c2cccs2)n2nc(C)c(-c3ccccc3)c2n1	39*	?	?	39*
O=C(NCCc1c[nH]c2ccccc12)c1cc([N+](=O)[O-])cc([N+](=O)[O-])c1	2	/	/	-3
O=C(COc1ccc2ccccc2c1)NC1CC1	43*	15%	?	70*
COC(=O)c1cc(CNC(=O)CCCSc2ccccc2)ccc1OC	23*	3%[46.1 µM]	18%[46.1 µM]	21
Brc1ccccc1OCCCOc1cccc2cccnc12	33*	/	/	/
Fc1cccc(Cc2noc(CN3CCCCC3c3ccccn3)n2)c1 (configuration not stated)	35*	-20%[46.1 µM]	/	82
C/C(CC(=O)Nc1ccccc1C)=N\NC(=O)Cc1csc(N)n1	41*	3%	16%	62*
COC(=O)c1cccc(-n2cnnn2)c1	-3	-2%	-13%	-3
O=c1[nH]c(Nc2ccc3c(c2)OCCO3)nnc1Cc1ccccc1	-1	22%[46.1 µM]	-18%	-12
C=CCn1c(SCc2nc3ccccc3[nH]2)nnc1-c1ccccn1	27*	6%	3%	8
O=C(CN1CCCCC1)Nc1ccccc1	-1	-19%	4%	-23
COc1ccc2nc(NC(=O)C3CCN(C(=O)c4ccc(F)cc4)CC3)sc2c1	9	13%	?	24
C/C(Cn1cnc([N+](=O)[O-])n1)=N\NC(=O)c1cccnc1	14*	12%	3%	25
Cc1nn2c(NCCN(C)C)c3c(nc2c1-c1ccccc1)CCCC3	-1	10µM*	-16%[46.1 µM]	1

Compound activity (PubChem)
